Measured values published in PubChem BioAssay (EPA / NIEHS).
Values joined by “and” are separate entries in the source; they are usually repeats but may differ in a detail not shown here. Equal entries are not always repeated. Where a structure was tested more than once in an assay, its records may differ in their call. Active and inactive are the calls of the source. Rule for the calls: active = hit-call score of the fitted dose curve at least 0.9, where 1 is the maximum; inactive = score below 0.9.

Experiment: BSK_KF3CT_SRB: Viability Assessment in the BioMAP Diversity Plus: KF3CT Assay (AID 2283069);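 note: fitted for both signal gain and loss against DMSO baseline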
Conditions: primary human keratinocytes with fibroblasts
Protocol: BSK_KF3CT is a cell-based, multiplexed-readout assay that uses keratinocytes and foreskin fibroblasts, a human skin primary cell co-culture, with measurements taken at 24 hours after chemical dosing in a 96-well plate.BSK_KF3CT_SRB is an assay component measured in the BSK_KF3CT assay. It measures 0.1% sulforhodamine related to cell death using Sulforhodamine staining technology.Data from the assay component BSK_KF3CT_SRB was analyzed into 1 assay endpoint. This assay endpoint, BSK_KF3CT_SRB, was analyzed with bidirectional fitting relative to DMSO as the negative control and baseline of activity. Using a type of viability reporter, gain or loss-of-signal activity can be used to understand changes in the signaling. Furthermore, this assay endpoint can be referred to as a primary readout, because this assay has produced multiple assay endpoints where this one serves a signaling function. To generalize the intended target to other relatable targets, this assay endpoint is annotated to the cell morphology intended target family, where the subfamily is cell conformation.
The levels of cell surface (or secreted, indicated by the prefix "s") biomarker endpoints were measured by ELISA. Overt cytotoxicity to cells in confluent adherent cultures (all systems other than the BT system) was assessed by measuring total protein levels using sulforhodamine B (SRB) staining in parallel cultures at the time of biomarker measurements, indicated as SRB endpoints. For proliferation assays for adherent cell types, individual cell types are cultured at sub-confluence and relative cell numbers quantified by SRB staining at time points optimized for each system (48 h: 3C and CASM3C systems; 72 h: BT and HDF3CGF systems; 96 h: SAg system). SRB was performed by staining cells with 0.1% SRB after fixation with 10% TCA and reading wells at 560 nm.Viability and proliferation of PBMC (T cells) was quantified by Alamar Blue reduction for the SAg and BT systems. For PBMC viability (referred to as PBMC Cytotoxicity within the assay endpoint names), cells were plated (75,000/well in a 96-well plate) and then chemical samples added for 1 h before addition of activators, SEB and TSST-1 (20 ng/mL final concentration each). Cells were incubated for 90 h. Then, Alamar Blue (20 uL/well) (Invitrogen, Cat DAL1100) was added for 6 h, and the plates were read with a fluorescence microplate reader at 546/580 nm (excitation/emission). For PBMC proliferation, cells were plated and activated as above but incubated for only 16 h prior to addition of Alamar Blue. Plates were read after 6 h.

Row | SMILES | AC50 | outcome
1 | CC(C)(C)C(O)/C(=C\c1ccc(Cl)cc1Cl)n1cncn1 (stereo not given) | 20 µM (active) | 
2 | CC(C)N(C(=O)COc1nnc(C(F)(F)F)s1)c1ccc(F)cc1 |  | inactive
3 | COC(=O)c1ccccc1S(=O)(=O)NC(=O)Nc1nc(C)nc(OC)n1 |  | inactive
4 | CNC(=O)Oc1cccc(N=CN(C)C)c1 |  | inactive
5 | CC[C@H](C)[C@H]1O[C@]2(C=C[C@@H]1C)C[C@@H]1C[C@@H](C/C=C(\C)[C@@H](O[C@H]3C[C@H](OC)[C@@H](O[C@H]4C[C@H](OC)[C@@H](O)[C@H](C)O4)[C@H](C)O3)[C@@H](C)/C=C/C=C3\CO[C@@H]4[C@H](O)C(C)=C[C@@H](C(=O)O1)[C@]34O)O2 (tested in a mixture with another compound) | 14.1 µM (active) | 
6 | CCCN(CCOc1c(Cl)cc(Cl)cc1Cl)C(=O)n1ccnc1 |  | inactive
7 | O=C(O)CCCOc1ccc(Cl)cc1Cl |  | inactive
8 | CCS(=O)(=O)c1cccnc1S(=O)(=O)NC(=O)Nc1nc(OC)cc(OC)n1 |  | inactive
9 | CCOCN(C(=O)CCl)c1c(C)cccc1CC |  | inactive
10 | Clc1ccccc1-c1nnc(-c2ccccc2Cl)nn1 |  | inactive
11 | CNC(=O)/C=C(\C)OP(=O)(OC)OC |  | inactive
12 | CCCN(CCC)c1c([N+](=O)[O-])cc(C(F)(F)F)cc1[N+](=O)[O-] |  | inactive
13 | CCC(C)(C)C(=O)OC1=C(c2ccc(Cl)cc2Cl)C(=O)OC12CCCCC2 | 31.9 µM (active) | 
14 | O=[N+]([O-])/N=C1\NCCN1Cc1ccc(Cl)nc1 |  | inactive
15 | N#Cc1c(Cl)c(Cl)c(Cl)c(C#N)c1Cl | 1.49 µM (active) | 
16 | CC(C)(C)C(O)C(Oc1ccc(Cl)cc1)n1cncn1 (stereo not given) |  | inactive
17 | OCCOc1ccccc1 |  | inactive
18 | COC(=O)c1ccccc1S(=O)(=O)NC(=O)N(C)c1nc(C)nc(OC)n1 |  | inactive
19 | O=C1c2ccccc2C(=O)N1SC(Cl)(Cl)Cl |  | inactive
20 | COc1cc(OC)nc(NC(=O)NS(=O)(=O)c2cc(NC=O)ccc2C(=O)N(C)C)n1 |  | inactive

Row | SMILES | AC50 | outcome
21 | O=C(O)C(F)(F)C(F)(F)C(F)(F)C(F)(F)C(F)(F)C(F)(F)C(F)(F)F |  | inactive
22 | CCOC1Oc2ccc(OS(C)(=O)=O)cc2C1(C)C (stereo not given) |  | inactive
23 | CC1(c2ccc(Oc3ccccc3)cc2)OC(=O)N(Nc2ccccc2)C1=O (stereo not given) |  | inactive
24 | COP(=O)(OC)OC=C(Cl)Cl |  | inactive
25 | COC(=O)c1ccccc1CS(=O)(=O)NC(=O)Nc1nc(OC)cc(OC)n1 |  | inactive
26 | O=C(Nc1ccccc1)Nc1cnns1 |  | inactive
27 | CCOc1nc(NC)nc(NC(=O)NS(=O)(=O)c2ccccc2C(=O)OC)n1 |  | inactive
28 | [2H]C1([2H])[n+]2ccccc2-c2cccc[n+]2C1([2H])[2H] |  | inactive
29 | C#CCN1C(=O)COc2cc(F)c(N3C(=O)C4=C(CCCC4)C3=O)cc21 |  | inactive
30 | O=S1OCC2C(CO1)C1(Cl)C(Cl)=C(Cl)C2(Cl)C1(Cl)Cl (stereo not given) | 29.5 µM (active) | 
31 | CC(C)OC(=O)Nc1cccc(Cl)c1 |  | inactive
32 | CN1CSC(=S)N(C)C1 |  | inactive
33 | O=S(=O)(O)C(F)(F)C(F)(F)C(F)(F)C(F)(F)C(F)(F)C(F)(F)C(F)(F)C(F)(F)F | 39.2 µM (active) and 29.9 µM (active) | inactive
34 | CCC(C)Nc1c([N+](=O)[O-])cc(C(C)(C)C)cc1[N+](=O)[O-] (stereo not given) |  | inactive
35 | ClC1C(Cl)C(Cl)C(Cl)C(Cl)C1Cl (stereo not given) |  | inactive
36 | O=C(O)COc1ccc(Cl)cc1Cl |  | inactive
37 | COP(=S)(OC)Oc1ccc([N+](=O)[O-])cc1 |  | inactive
38 | CNC(=O)CSP(=S)(OC)OC |  | inactive
39 | CNC(=O)Oc1ccccc1OC(C)C |  | inactive
